Here are results for 86 sequences from the supplement of paper PMC3334620.

In all, about 33,000 sequences were measured (“E-score (-0.5 to 0.5)”: median about -0.053, highest 2% from about 0.37 on). The sample as a whole holds a higher share of the highest values than the screen did.

The test has as its target Hap1 (UniProt P0CE41). As to the kind of experiment: PBM E-score (8-mer binding enrichment) (E-score (-0.5 to 0.5)); higher = stronger / more preferred TF binding. The following applies: protein concentration: 200 nM; construct: GST-DNA-binding domain. Summed up: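 Universal all-10-mer Agilent arrays, double-stranded by primer extension on fresh or once-stripped slides, were probed with about 100-200 nM GST-tagged yeast transcription factors made by PURExpress. Fluorescent anti-GST detected bound protein, and masliner normalised the scans. E-scores from the Universal PBM Analysis Suite were given to each ungapped eight-base word pooled with its reverse complement.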
Sequence of UniProt P0CE41 (P0CE41 whole entry, the tested form may be a part): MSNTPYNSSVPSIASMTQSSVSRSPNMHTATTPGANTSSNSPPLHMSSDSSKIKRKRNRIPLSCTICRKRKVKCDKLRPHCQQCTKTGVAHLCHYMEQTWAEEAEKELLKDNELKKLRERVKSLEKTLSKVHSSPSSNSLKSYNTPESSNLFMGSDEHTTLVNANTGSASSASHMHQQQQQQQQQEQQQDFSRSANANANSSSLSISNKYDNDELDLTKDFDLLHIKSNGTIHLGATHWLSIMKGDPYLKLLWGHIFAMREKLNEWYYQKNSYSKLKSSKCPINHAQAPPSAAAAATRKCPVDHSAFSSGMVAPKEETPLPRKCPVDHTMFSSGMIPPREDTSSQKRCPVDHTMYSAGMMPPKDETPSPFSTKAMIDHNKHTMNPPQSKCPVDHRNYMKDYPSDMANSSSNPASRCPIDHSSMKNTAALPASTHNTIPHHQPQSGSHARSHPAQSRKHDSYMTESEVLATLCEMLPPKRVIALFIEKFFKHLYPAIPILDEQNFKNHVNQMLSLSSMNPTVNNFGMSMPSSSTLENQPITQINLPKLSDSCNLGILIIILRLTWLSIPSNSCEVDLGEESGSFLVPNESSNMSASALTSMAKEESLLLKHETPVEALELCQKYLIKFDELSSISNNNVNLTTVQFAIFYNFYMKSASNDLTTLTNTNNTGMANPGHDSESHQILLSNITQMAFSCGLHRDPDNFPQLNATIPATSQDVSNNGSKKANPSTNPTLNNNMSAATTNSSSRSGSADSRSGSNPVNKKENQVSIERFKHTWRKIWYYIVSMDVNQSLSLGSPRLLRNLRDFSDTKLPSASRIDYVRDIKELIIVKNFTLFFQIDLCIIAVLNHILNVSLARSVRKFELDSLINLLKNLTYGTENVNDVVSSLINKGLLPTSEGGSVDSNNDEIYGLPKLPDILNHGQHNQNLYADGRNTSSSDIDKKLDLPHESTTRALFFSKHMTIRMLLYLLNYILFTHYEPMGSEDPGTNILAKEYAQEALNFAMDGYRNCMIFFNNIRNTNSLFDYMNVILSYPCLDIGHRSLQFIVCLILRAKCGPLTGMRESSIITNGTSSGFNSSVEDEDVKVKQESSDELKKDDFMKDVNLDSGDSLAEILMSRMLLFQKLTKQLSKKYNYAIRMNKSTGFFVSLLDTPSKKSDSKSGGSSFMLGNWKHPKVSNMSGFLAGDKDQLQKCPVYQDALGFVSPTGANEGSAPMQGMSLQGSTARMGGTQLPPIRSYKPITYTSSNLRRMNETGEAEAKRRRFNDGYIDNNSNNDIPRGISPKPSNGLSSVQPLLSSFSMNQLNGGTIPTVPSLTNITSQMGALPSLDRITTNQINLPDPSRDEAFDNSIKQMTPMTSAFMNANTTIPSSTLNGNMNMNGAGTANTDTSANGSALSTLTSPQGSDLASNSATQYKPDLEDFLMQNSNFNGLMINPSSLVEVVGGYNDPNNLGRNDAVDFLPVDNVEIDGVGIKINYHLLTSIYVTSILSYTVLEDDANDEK
For the sequence TACCTCCA, the “PBM E-score” value was -0.176. With GTCAGCAA the figure was -0.157; with AGGTCCGC, 0.33; with GATTTATA, 0.146. With AGTTTTTA the figure was -0.141.

As for GTACTGAC, the “PBM E-score” value was -0.119. With CCTCGGAA the figure was 0.314. With TCGGACCA the figure was 0.381; with CTCCCCGC, 0.204.

Consider ACCGGAGT, for which the “PBM E-score” value amounted to 0.4.

For CCATCCGG, the “PBM E-score” value is 0.254. For the sequence CTGAGATC, the “PBM E-score” value is -0.171. With ATTCCGGA the figure was 0.432.

AAACACCG: the “PBM E-score” value was determined as 0.388. In the case of CCGGATAG, the “PBM E-score” value is 0.316. GCAAGCCA: the “PBM E-score” value is -0.171.

As to CCCGACGG, the “PBM E-score” value was 0.331. With AGAAGGAG the figure was -0.248. With CAGTAGAA the figure was -0.229. With CGGACCCA the figure was 0.346; with AACGGATA, 0.398; with CGCGTCAC, -0.174.

For the sequence CGGTAATA, the “PBM E-score” value stood at 0.408. With AATCGCCT the figure was 0.0771; with GGCGGAAA, 0.29. With TCCCGGCA the figure was 0.277; with CTCGCAAC, -0.237; with ACCGGATG, 0.329. With CCCCCGGA the figure was 0.305; with ACTGTGCG, -0.13; with CACCCCGG, 0.264. Turning to GGGAAATA, the “PBM E-score” value was 0.13. On to CCTTCGGC, for which the “PBM E-score” value is 0.27. Take AATCGCCG: the “PBM E-score” value stood at 0.395.

For the sequence ATGCGCGA, the “PBM E-score” value was determined as 0.188. With CCGGGGAA the figure was 0.372.

For the sequence AACCAACG, the “PBM E-score” value is -0.104. With AAGTGCAC the figure was -0.0983. With AGGAGATC the figure was -0.098. With CTACGGAG the figure was 0.32; with ATCCGATC, 0.326. As for ACTCGGAG, the “PBM E-score” value is 0.305. With ACATCCAT the figure was -0.093. Regarding GCCGTCCA, the “PBM E-score” value turned out to be 0.0557.

With CCCTTAAG, the “PBM E-score” value came to 0.13. With CCCCCGAG the figure was 0.308. With AAAGGAGC the figure was -0.141; with GTCCGAAC, 0.426; with TCGGAGAA, 0.405. With ATACCGCA the figure was 0.284; with ATCCGGCC, 0.412; with ATGTACTA, -0.14. Take CACCCGGA: the “PBM E-score” value turned out to be 0.364. With ATTCCGCG the figure was 0.285; with CAGAAACC, -0.0171; with CACCGGCG, 0.378. With ATGACGAG the figure was -0.168. On to AGATCGGG, for which the “PBM E-score” value was 0.153. With ATCACCGC the figure was 0.234; with AGTCCGCA, 0.293. With GTACGATA the figure was -0.189. For TCCCCGAA, the “PBM E-score” value turned out to be 0.335. With GGGAGATA the figure was 0.268; with AAGCCTCA, -0.136.

Turning to GGCCCGCA, the “PBM E-score” value worked out at 0.157. With CGGATACA the figure was 0.385; with ATACGTTA, -0.106. Consider CCGGCTAA, for which the “PBM E-score” value amounted to 0.331. With TATGTACA the figure was -0.124; with AGCCCGGA, 0.39.

Turning to CATCCGGG, the “PBM E-score” value is 0.278. With AATGCCGA the figure was 0.405; with GCCTGCTA, -0.152. Consider ATCGCCGC, for which the “PBM E-score” value was 0.286. Consider AGGATTTA, for which the “PBM E-score” value was 0.227. Regarding AGCTGTGC, the “PBM E-score” value amounted to -0.224.

On to CGGCTTTC, for which the “PBM E-score” value was 0.259. With AGGAGTTA the figure was 0.292; with CCCCGACA, 0.302. With ATACCCGG the figure was 0.38; with AATCGGCA, 0.224; with CGCGCTTA, 0.209.

Take ACAAACGA: the “PBM E-score” value worked out at -0.145.

Regarding GAATCCGC, the “PBM E-score” value is 0.179. With ACAAAAGC the figure was 0.0095. With CGCCGGGC the figure was 0.332.
